Chronic BCR inh: qHTS Assay to Find Inhibitors of Chronic Active B-Cell Receptor Signaling | 340,000 compounds, 0.05% hits | ABC-DLBCL IkBa-CBG/CBR reporter, luminescence ratio, 4 h | Potency, µM (highest dose often 46.1 µM), for the others: at the highest dose activity change, negative = inhibition, usual class: inhibitors; active means well fitted inhibition curve with a large enough effect in the signal ratio, with a control signal flat, not every such curve was filed as active; inconclusive means small, poorly fitted or top-dose-only effect, or effect the other way, or a change in a side signal; the % refers to the signal ratio;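 further: potency means the concentration at half of the fitted maximal effect; plate controls were basal doxycycline-induced cells for no effect and cells given 10 µM MG132 for full effect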
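Cell line TMD8 (human ABC DLBCL), stably expressing tet-inducible CBG68-IkBa fusion and CBR; IMDM/0.5% FBS; cpd up to 46 uM; dox induction, 4 h, 37C/5% CO2; dual luminescence; green/red ratio; MG132 control.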
KCNH2 3.1 block: qHTS for Inhibitors of KCHN2 3.1: Mutant qHTS. activity change, % (tested at about 1.8 µM). Potassium voltage-gated channel subfamily H member 2, brain isoform KCNH2 3.1 (human). 340,000 compounds, 0.95% hits. U2OS KCNH2 3.1, thallium flux FluxOr; active compounds read low;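 active means maximum activity change below -70%; inconclusive means maximum activity change from -70% to -50%; inactive means maximum activity change above -50%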;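 further: thallium influx rate constant from kinetic fluorescence after stimulation buffer; on the % scale 0 is the no-effect control and ±100 the full control effect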
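Thallium flux read-out: FluxOr dye with Red40 quencher in HBSS/HEPES, 45 min at RT. Rate constants from kinetic reads were normalized to positive and negative DMSO controls. Cells: U2OS virally expressing the 3.1 isoform.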
12-LOX inh: Primary qHTS assay for inhibitors of human arachidonate 12S-lipoxygenase (ALOX12): Round 2; purified 12hLO, xylenol orange hydroperoxide absorbance; AID 1671190, 2021; Polyunsaturated fatty acid lipoxygenase ALOX12 (Homo sapiens), P18054; Potency, µM (titrated, usually from 108 µM), without a hit: at the highest dose activity change, negative = inhibition, usual class: inhibitors; 580,000 compounds, 1.1% hits; active means well fitted inhibition curve with a large enough effect; inconclusive means small, poorly fitted or top-dose-only effect, or another doubt; inactive means no such curve, though single readings can be large or run the other way; further: potency means the concentration at half of the fitted maximal effect; on the % scale 0 is the no-effect control and ±100 the full control effect
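Purified human 12hLO at 150 nM in 25 mM Hepes, 0.01% Triton X-100, pH 7.0, preincubated 15 min at room temperature with compound. Reaction started with 40 uM arachidonic acid, 30 min at room temperature. Hydroperoxide measured by Fe-xylenol orange, 573/405 nm absorbance ratio.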
ClpP mod: qHTS Assay for Activators of ClpP. ATP-dependent Clp protease proteolytic subunit (Bacillus subtilis (strain 168)), P80244. purified B. subtilis ClpP, FRET peptide cleavage, 20 min. Potency, µM (top dose mostly 57.5 µM), for the others: at the highest dose activity change, negative = active. 340,000 compounds, 1.9% hits. AID 651965, 2013; active means well fitted falling curve with a large enough effect; inconclusive means small, poorly fitted or top-dose-only effect; inactive means no such curve, though single readings can be large or run the other way; further: potency means the concentration at half of the fitted maximal effect; the source files actives as falling curves though it sought activators and does not explain the sign; nearly all actives have a fitted effect of over 65% in size
Target sequence (P80244 whole entry, looked up): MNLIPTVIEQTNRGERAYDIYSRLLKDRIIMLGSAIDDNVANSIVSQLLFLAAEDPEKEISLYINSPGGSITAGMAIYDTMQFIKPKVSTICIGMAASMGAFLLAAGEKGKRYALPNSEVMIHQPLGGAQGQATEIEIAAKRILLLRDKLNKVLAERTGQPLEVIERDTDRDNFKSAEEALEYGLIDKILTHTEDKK
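Buffer: 100 mM Tris/HCl pH8, 100 mM KCl, 0.05% low protease BSA, 2.5% glycerol, 0.01% Tween-20. ClpP 10 microg/mL final; 20 min RT; delta FRET normalized to ADEP and DMSO controls.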
LDHA inh: qHTS assay for inhibitors of human lactate dehydrogenase; L-lactate dehydrogenase A chain (Homo sapiens), P00338; activity change, % (values are at about 110 or 230 µM); purified LDHA, NADH/diaphorase-resazurin fluorescence; active compounds read low; 480,000 compounds, 0.15% hits; in the data active means activity change below about -30%; inconclusive means mostly about -25% to -30%;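 further: plate controls were DMSO wells for no effect and wells without enzyme for full effect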
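Resorufin fluorescence (ex540/em590), read at 0 and 20 min after diaphorase/resazurin addition, reports the NADH left after a 5 min room-temperature reaction of 2 nM human LDH5 with 0.06 mM NADH and 0.2 mM pyruvate.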
hERG WT inh: qHTS for Inhibitors of KCHN2 3.1: Wildtype qHTS. Voltage-gated inwardly rectifying potassium channel KCNH2 (Homo sapiens), Q12809. U2OS, BacMam KCNH2, thallium flux FluxOr; active compounds read low. activity change, % at 1.84 µM. 340,000 compounds, 0.37% hits. AID 720551, 2013;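 active means maximum activity change below -70%; inconclusive means maximum activity change between -70% and -50%; inactive means maximum activity change above -50%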; further: on the % scale 0 is the no-effect control and ±100 the full control effect
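U2OS cells were transduced with wild-type KCNH2 virus (2.03 x 10^8 / mL) for 4 h at room temperature, then cultured overnight at 37 C. Thallium flux was read with FluxOr dye. Rate constants were normalized to DMSO controls.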
* marks the source's active call; other numbers are inactive results; ? = inconclusive; . = no result given; ! = not active in a repeat; [ ] = dose if it differs, or a comment. The list is not random: actives were taken first. Their share in the collection is about 3%.

SMILES	Chronic BCR inh	KCNH2 3.1 block	12-LOX inh	ClpP mod	LDHA inh	hERG WT inh
CNC(=O)[C@@H]1C[C@H](Oc2cccnc2)CN1C(=O)c1ccco1	.	.	49%	.	.	.
CCOC(=O)COc1ccc2c(c1)C(=O)CC(C)(c1cccnc1)O2 (centres undefined)	1%	-8	18%	28µM*	-3	5
Cc1cc(NC(=NC2CC2)c2ccccc2)n(-c2ccccc2)n1	4%	4	-2%	.	-23	11
COc1ccccc1C(=O)Nc1ccc(-c2nc3cc(C)cc(C)c3o2)cc1	.	.	?	4%	-1	.
Brc1ccc(-c2noc(Cc3cccs3)n2)o1	.	.	25µM*	.	9	.
CCN(CC)c1ccc(C(=C2C=CC(=[N+](CC)CC)C=C2)c2ccccc2)cc1	.	-24	22µM*	-8%	14	-15
O=c1[nH]c(NCCO)nc2c1C1(CCCCC1)Cc1ccccc1-2	?	-2	?	32µM*	-5	1
CCC(C)Nc1nc2c(c(=O)n(C)c(=O)n2C)n1C(C)C (centres undefined)	.	.	-1%	.	-7	.
CCN(CC)S(=O)(=O)N(C)CC1CCCN(CCc2ccccc2OC)C1 (centres undefined)	.	.	29%	.	.	.
CCN(CC)c1ccc(NC(=S)NC(=O)c2cccs2)cc1	?	-1	18µM*	1%	-1	-3
CCCCCCOC(=O)C(C#N)c1nc2ccccc2nc1N1CCCCC1 (centres undefined)	12%	9	-12%	-5%	-14	-4
CCOC(=O)c1c(-c2ccc(C)cc2)cn2ccccc12	?	-2	31%	13µM*	-1	-8
COc1ccc(NC(=O)C2CCCCC(=O)N2)cc1F (centres undefined)	.	.	1%	.	.	.
Cc1noc([C@@H](C)NC(=O)Nc2ccc(Cl)cc2)c1C(=O)O	.	.	20µM*	.	.	.
O=C(NC1CCCCCC1)c1ccc(N2CC3CC(C2)[C@H]2CCCC(=O)N2C3)nc1 (some centres undefined)	.	.	15%	.	.	.
CCOC(=O)N1CCN(C(=O)CNC(=O)c2cc3cc(OC)c(OC)cc3n2C)CC1	.	.	2%	.	-3	.
COc1ccc2nc3oc(C(=O)N4CCCCC4)cc3cc2c1	?	14	14%	28µM*	2	-4
O=C(c1cc[n+]([O-])cc1)N1CCCC(CO)(CCCc2ccccc2)C1 (centres undefined)	.	.	8%	.	.	.
S=c1sc2c(s1)SC1c3ccccc3CC1S2 (centres undefined)	.	.	16µM*	.	-11	.
CC(C)c1nc(NCC2CCCO2)c(C#N)c2c1COC(C)(C)C2 (centres undefined)	0%	14	0%[57.4 µM]	28µM*	-2	2
OC(c1ccco1)c1nc(-c2cccs2)cs1 (centres undefined)	.	.	18µM*	-1%	-2	.
CCS(=O)(=O)Nc1ccc(-c2nnc(SCC(=O)OC)o2)cc1	?	-10	-9%	1%	-2	4
CCOC(=O)c1nn(-c2ccc3c(c2)OCCO3)cc1O	?	2	-8%	.	-8	-2
COCC(C)NC(=O)c1ccc2c(c1)NC(=O)CCS2 (centres undefined)	.	.	?	.	1	.
Cc1ccc(Sc2ccc(CN3CCCC3)cc2[N+](=O)[O-])cc1	18%	-93*	?	-3%	-15	17
SMILES	Chronic BCR inh	KCNH2 3.1 block	12-LOX inh	ClpP mod	LDHA inh	hERG WT inh
COc1ccc(-c2nnc(NC(=O)C3CCCO3)s2)cc1 (centres undefined)	-3%	9	36%	13µM*	-4	-16
O=C1CC2(CCN(C(=O)COc3ccccc3)CC2)Oc2ccccc21	0%	-33	-9%	.	-11	4
Cc1cc(C)c(NC(=O)Cn2cc(S(=O)(=O)Cc3ccccc3F)c3ccccc32)c(C)c1	.	.	?	-6%	-31*	.
O=C(c1cccc(Cl)c1)N1CCC2(C1)NC(=O)N(Cc1ccc(Cl)cc1)C2=O (centres undefined)	.	.	40µM*	.	.	.
O=C(NCCN1CCOCC1)c1cc(-c2cccs2)on1	?	-172*	-8%	-20%	-9	-11
Cc1ccc(NC(=S)N/N=C2\CC(C)(C)Oc3ccc(O)cc32)cc1	?	-2	?	-24%	-6	.
Cc1cccc(C2N=C(N)Nc3nc4ccccc4n32)c1 (centres undefined)	0%	8	-1%	25µM*!	-1	6
O=C(CN1C(=O)c2ccccc2C1=O)NC1CCS(=O)(=O)C1 (centres undefined)	.	-85*	7%	1%	-17	3
COc1ccc(/C=N/NC(=O)c2nc(-c3ccccc3)cc(-c3ccccc3)n2)cc1O	?	-39	10%	2%	1	-11
COc1ccc(NC(=O)NN(C(=O)c2ccccc2)C(C)(C)C)cc1	2%	5	-14%	25µM*	-6	2
CC(=O)c1cc2c(cc1NC(=O)C1CN(C(C)=O)c3ccccc3O1)OCO2 (centres undefined)	2%	1	-1%	20µM*	-1	-12
CCN1CCc2c(sc(NC(=O)Nc3ccc(Cl)c(Cl)c3)c2C(N)=O)C1	?	-119*	?	-4%	7	-133*
Nc1nonc1-n1nnc(C(=O)N/N=C/c2ccc(OCc3ccccc3)cc2)c1CN1CCCCC1	1%	-98*	-6%	-6%	0	6
FC(F)(F)c1ccc(Cl)c(N/N=C/c2ccccc2Cl)c1	.	.	35µM*	.	8	.
O=C1c2ccccc2NC(c2ccc(O)cc2)N1Cc1ccco1 (centres undefined)	12%	-23	?	32µM*!	-5	-13
CCCCNC(=O)NC(=O)CSc1nc(-c2ccco2)nc2ccccc12	.	.	?	.	-1	.
COc1ccc(-c2cc(C(=O)Nc3ccc(C(N)=O)cc3)c3ccccc3n2)cc1	?	-13	?	.	-5	-1
CC(C)(C)c1ccc(C(=O)NC(=S)NNC(=O)c2cccs2)cc1	-8%	12	40µM*	-3%	-3	-2
O=C(NC[C@H]1O[C@@H](CO)[C@@H](O)[C@H]1N1CCCC1)c1ccccc1	.	.	11%[176 µM]	.	.	.
CCCCc1c(O)c2ccccc2[nH]c1=O	2%	22	12%	25µM*	-1	1
Cc1ccc(CNC(=O)N2CCCCCNC(=O)CC2c2ccccc2)cc1 (centres undefined)	.	.	11%	.	.	.
O=C(Nc1ccc2c3c(cccc13)CC2)C(Cl)(Cl)Cl	.	.	?	.	3	.
CC(=O)NNC(=S)NC1CCCC1	.	.	20%	.	-1	.
O=C(O)c1cc(N/N=C/c2ccc(OCc3ccccc3)cc2)ccc1Cl	?	-1	?	-3%	-3	-2
COC(=O)C1=CN(CCCN2CCCC2=O)C=C(C(=O)OC)C1c1cccs1	1%	-10	-13%	28µM*	-5	6

Screening data: PubChem BioAssay, National Center for Advancing Translational Sciences (NCATS)
